Test results as given in PubChem BioAssay AID1159580 (chemical genetic matrix, 2015).
The campaign covered roughly 5,500 compounds. About 2,000 (36%) were called active. Another 18% or so got no clear call; they are omitted. Cut-off read from the data, not from the text of the source: active = normalized growth mostly below about 0.91 (no sharp cut-off); inconclusive = no clear call, values can overlap the other calls; inactive = mostly above about 0.92. This is one part of the list.

Assay: chemical genetic growth profiling, strain panel (AID 1159580);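 note: tested at 20 µM; growth read once vehicle control cultures reached saturation at 30 °C; 1 = growth at the plate median or of vehicle wells; lower values mean less growth of the strain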
Details: growth OD

Measured: normalized growth

CCNc1nc(Cl)nc(NC(C)C)n1
inactive: S. cerevisiae deletion strains, locus YJR075W, strain HOC1, stronger effect = lower value 1.02 | S. cerevisiae deletion strains, locus YKL009W, strain mrt4, stronger effect = lower value 1.03 | S. cerevisiae deletion strains, locus YKL068W, stronger effect = lower value 1.02 | S. cerevisiae deletion strains, locus YKL085W, strain MDH1 (second series), stronger effect = lower value 1.02 | S. cerevisiae deletion strains, locus YKL085W, strain MDH1, stronger effect = lower value 1.02 | S. cerevisiae deletion strains, locus YKL160W, strain elf1, stronger effect = lower value 1 | S. cerevisiae deletion strains, locus YKL190W, strain CNB1, stronger effect = lower value 1.03 | S. cerevisiae deletion strains, locus YKR001C, strain vps1, stronger effect = lower value 1.03 | S. cerevisiae deletion strains, locus YKR026C, strain gcn3, stronger effect = lower value 0.991 | S. cerevisiae deletion strains, locus YKR091W, strain srl3, stronger effect = lower value 1.01 | S. cerevisiae deletion strains, locus YLL001W, strain dnm1, stronger effect = lower value 0.998 | S. cerevisiae deletion strains, locus YLL026W, stronger effect = lower value 1 | S. cerevisiae deletion strains, locus YLL041C, strain sdh2, stronger effect = lower value 1 | S. cerevisiae deletion strains, locus YLR027C, strain aat2, stronger effect = lower value 0.996 | S. cerevisiae deletion strains, locus YLR039C, strain RIC1, stronger effect = lower value 1.02 | S. cerevisiae deletion strains, locus YLR058C, strain SHM2, stronger effect = lower value 1.02 | S. cerevisiae deletion strains, locus YLR102C, strain apc9, stronger effect = lower value 1.02 | S. cerevisiae deletion strains, locus YLR113W, strain HOG1, stronger effect = lower value 0.993 | S. cerevisiae deletion strains, locus YLR221C, strain rsa3, stronger effect = lower value 1.01 | S. cerevisiae deletion strains, locus YLR258W, strain gsy2, stronger effect = lower value 1.01 | S. cerevisiae deletion strains, locus YLR262C, strain YPT6 (second series), stronger effect = lower value 1.01 | S. cerevisiae deletion strains, locus YLR262C, strain YPT6, stronger effect = lower value 1.04 | S. cerevisiae deletion strains, locus YLR268W, strain sec22, stronger effect = lower value 1.01 | S. cerevisiae deletion strains, locus YLR320W, strain mms22, stronger effect = lower value 1.01 | S. cerevisiae deletion strains, locus YLR330W, strain CHS5, stronger effect = lower value 1.02 | S. cerevisiae deletion strains, locus YLR342W, strain FKS1 (second series), stronger effect = lower value 1.01 | S. cerevisiae deletion strains, locus YLR342W, strain FKS1, stronger effect = lower value 1 | S. cerevisiae deletion strains, locus YLR357W, strain rsc2, stronger effect = lower value 0.991 | S. cerevisiae deletion strains, locus YLR370C, strain arc18, stronger effect = lower value 0.984 | S. cerevisiae deletion strains, locus YLR371W, strain rom2, stronger effect = lower value 1.02 | S. cerevisiae deletion strains, locus YLR384C, strain iki3, stronger effect = lower value 1.01 | S. cerevisiae deletion strains, locus YLR418C, strain cdc73, stronger effect = lower value 1.04 | S. cerevisiae deletion strains, locus YML016C, strain PPZ1, stronger effect = lower value 1.01 | S. cerevisiae deletion strains, locus YML032C, strain rad52, stronger effect = lower value 1.03 | S. cerevisiae deletion strains, locus YML120C, strain ndi1, stronger effect = lower value 1.02 | S. cerevisiae deletion strains, locus YML124C, strain tub3, stronger effect = lower value 1.02 | S. cerevisiae deletion strains, locus YMR058W, strain fet3, stronger effect = lower value 1.01 | S. cerevisiae deletion strains, locus YMR078C, strain ctf18, stronger effect = lower value 1.01 | S. cerevisiae deletion strains, locus YMR125W, strain sto1, stronger effect = lower value 0.977 | S. cerevisiae deletion strains, locus YMR129W, stronger effect = lower value 1 | S. cerevisiae deletion strains, locus YMR205C, strain PFK2, stronger effect = lower value 1.01 | S. cerevisiae deletion strains, locus YMR223W, strain ubp8, stronger effect = lower value 1.02 | S. cerevisiae deletion strains, locus YMR231W, strain pep5, stronger effect = lower value 0.996 | S. cerevisiae deletion strains, locus YMR263W, strain SAP30, stronger effect = lower value 1.03 | S. cerevisiae deletion strains, locus YMR307W, strain GAS1, stronger effect = lower value 1.09 | S. cerevisiae deletion strains, locus YNL067W, strain RPL9B, stronger effect = lower value 1.02 | S. cerevisiae deletion strains, locus YNL071W, strain lat1, stronger effect = lower value 1.01 | S. cerevisiae deletion strains, locus YNL128W, strain TEP1, stronger effect = lower value 1.02 | S. cerevisiae deletion strains, locus YNL153C, strain GIM3, stronger effect = lower value 1.01 | S. cerevisiae deletion strains, locus YNL183C, strain NPR1, stronger effect = lower value 0.97 | S. cerevisiae deletion strains, locus YNL209W, strain ssb2, stronger effect = lower value 1.01 | S. cerevisiae deletion strains, locus YNL233W, strain BNI4, stronger effect = lower value 0.98 | S. cerevisiae deletion strains, locus YNL248C, strain rpa49, stronger effect = lower value 0.994 | S. cerevisiae deletion strains, locus YNL250W, strain rad50, stronger effect = lower value 1.01 | S. cerevisiae deletion strains, locus YNL271C, strain bni1, stronger effect = lower value 1.02 | S. cerevisiae deletion strains, locus YNL298W, strain CLA4, stronger effect = lower value 1.02 | S. cerevisiae deletion strains, locus YNL307C, strain MCK1, stronger effect = lower value 1.02 | S. cerevisiae deletion strains, locus YNL322C, strain KRE1 (second series), stronger effect = lower value 1 | S. cerevisiae deletion strains, locus YNL322C, strain KRE1, stronger effect = lower value 1.02 | S. cerevisiae deletion strains, locus YNR049C, strain mso1, stronger effect = lower value 1 | S. cerevisiae deletion strains, locus YNR052C, strain pop2, stronger effect = lower value 1.04 | S. cerevisiae deletion strains, locus YOL006C, strain TOP1, stronger effect = lower value 1.04 | S. cerevisiae deletion strains, locus YOL012C, strain htz1 1.05 | S. cerevisiae deletion strains, locus YOL147C, strain pex11, stronger effect = lower value 1.01 | S. cerevisiae deletion strains, locus YOR001W, strain rrp6, stronger effect = lower value 0.998 | S. cerevisiae deletion strains, locus YOR061W, strain CKA2, stronger effect = lower value 1.02 | S. cerevisiae deletion strains, locus YOR069W, strain VPS5, stronger effect = lower value 1.01 | S. cerevisiae deletion strains, locus YOR070C, strain gyp1, stronger effect = lower value 1.01 | S. cerevisiae deletion strains, locus YOR080W, strain dia2, stronger effect = lower value 0.995 | S. cerevisiae deletion strains, locus YOR083W, strain WHI5, stronger effect = lower value 1 | S. cerevisiae deletion strains, locus YOR106W, strain vam3, stronger effect = lower value 1.04 | S. cerevisiae deletion strains, locus YOR136W, strain idh2, stronger effect = lower value 1.02 | S. cerevisiae deletion strains, locus YOR144C, strain elg1, stronger effect = lower value 1.02 | S. cerevisiae deletion strains, locus YOR184W, strain ser1, stronger effect = lower value 1.03 | S. cerevisiae deletion strains, locus YOR231W, strain MKK1, stronger effect = lower value 0.997 | S. cerevisiae deletion strains, locus YOR265W, strain rbl2, stronger effect = lower value 1 | S. cerevisiae deletion strains, locus YOR270C, strain vph1, stronger effect = lower value 0.975 | S. cerevisiae deletion strains, locus YOR290C, strain snf2, stronger effect = lower value 1.01 | S. cerevisiae deletion strains, locus YOR316C, strain cot1, stronger effect = lower value 1.03 | S. cerevisiae deletion strains, locus YPL051W, strain arl3, stronger effect = lower value 0.98 | S. cerevisiae deletion strains, locus YPL055C, strain LGE1, stronger effect = lower value 1.03 | S. cerevisiae deletion strains, locus YPL078C, strain atp4, stronger effect = lower value 0.977 | S. cerevisiae deletion strains, locus YPL106C, strain sse1, stronger effect = lower value 1.03 | S. cerevisiae deletion strains, locus YPL240C, strain hsp82, stronger effect = lower value 1.01 | S. cerevisiae deletion strains, locus YPL241C, strain CIN2, stronger effect = lower value 1.03 | S. cerevisiae deletion strains, locus YPL256C, strain CLN2, stronger effect = lower value 0.996 | S. cerevisiae deletion strains, locus YPR119W, strain clb2, stronger effect = lower value 1.01 | S. cerevisiae deletion strains, locus YPR141C, strain kar3, stronger effect = lower value 1.03 | S. cerevisiae deletion strains, locus YPR163C, strain tif3, stronger effect = lower value 1.03 | S. cerevisiae deletion strains, locus YPR167C, strain met16, stronger effect = lower value 1.02 | S. cerevisiae deletion strains, strain wtn01, stronger effect = lower value 1.02 | S. cerevisiae strains, strain wild type, stronger effect = lower value 1.02
